These results are taken from PubChem BioAssay AID1571 (National Center for Advancing Translational Sciences (NCATS), 2009).

Inconclusive results are not listed. Entries that show only a call come without a potency. Activity calls are given as the source filed them. Calls come from the whole dose curve; as a rule, active = well fitted curve in the direction sought with a large enough effect; inconclusive = small, poorly fitted or top-dose-only effect, or effect the other way; inactive = flat fitted curve, though single readings scatter.

A short description of this test: Total Fluorescence Confirmation Counterscreen for Inhibitors of the Interaction of Thyroid Hormone Receptor and Steroid Receptor Coregulator 2, Fluorescein Fluoroprobe. As to conditions: TRbeta/SRC2-fluorescein mix, total fluorescence interference; series mostly up to 92.2 µM. The procedure, abridged:
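Human TRbeta ligand-binding domain (0.6 uM) with 20 nM fluorescein-labelled SRC2 peptide, 1 uM T3, 5% DMSO, Tris pH not given; 5 hr ambient incubation. Total fluorescence (S + 2P, parallel plus perpendicular channels) flags fluorescent or light-absorbing compounds; % activity per concentration.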
(The purpose of a counterscreen is to sort out artefacts and off-target activity.)

Take `CN1c2ccccc2C(C)(C)C12C=Nc1c(ccc3ccccc13)O2` (configuration not stated): the Potency entry is “inactive”. The entry for `Cc1cc2ccccc2n1CCNC(=O)C(C)Oc1ccccc1` (configuration not stated) is “inactive”.
